Active and inactive are the calls of the source.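 Rule for the calls, unless noted: active = fluorescence slope higher than the sample average by over 3 SD (cut at about -0.22 in these data, passing the limit was not always enough); inactive = the rest.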
Tests used:
[1] = inhibitors of TNFa-induced NFkB p65 translocation, primary screen, imaging, HUVEC, MLSMR starter and 10KST1 sets (AID 438;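 active = inhibition above 20% together with a positive visual image hit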;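 note: compound added about 3h40 before a 20 min TNFalpha stimulation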;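 for inhibition: signal is the nuclear over cytoplasmic p65 intensity ratio per well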); conditions: HUVEC TNFa-induced p65 nuclear translocation; cell count: measured here: nuclei count (cytotoxicity indicator), at 2.08 µM unless noted; inhibition: at 2 µM, stronger effect = higher value unless noted
[2] = endothelial E-selectin expression blockers – imaging, HUVEC, immunofluorescence, MLSMR starter and 10KST1 sets, primary screen (AID 487;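 active = visually confirmed hit in the image check and inhibition above 20%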;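 for inhibition: signal is fraction of cell area covered by stained E-selectin grains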;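 for nuclei count: 100% = median nuclei count of all wells on the same plate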); conditions: HUVEC TNFalpha-induced E-selectin immunofluorescence imaging, at 2 µM; inhibition: stronger effect = higher value; nuclei count: measured here: cell number, toxicity
[3] = Primary imaging screen for DUSP6 inhibitors that restore phospho-Erk in transfected HeLa cells, chemical complementation (AID 609;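 active = compounds giving at least 50% inhibition in the cell-based MKP-3 phosphatase rescue imaging test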;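 for inhibition: phospho-Erk level distribution per well compared with pooled transfected vehicle control wells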); conditions: HeLa MKP-3 transfected, phospho-Erk imaging KS statistic, at 10 µM
[4] = target: Dual specificity protein phosphatase 6 (Homo sapiens) (UniProt Q16828); experiment: as above; conditions: HeLa MKP-3 transfected, phospho-Erk imaging KS statistic, at 10 µM, stronger effect = higher value
[5] = target: Voltage-gated potassium channel subunit beta-2 (Rattus norvegicus) (UniProt P62483); experiment: inhibitors of rat Kvbeta2 reductase activity – biochemical, NADPH fluorescence, primary screen (AID 622); conditions: recombinant KvBeta, 4-cyanobenzaldehyde reduction, at 10 µM, stronger effect = higher value;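 note: slope of raw intensity against log time taken from 70 to 1610 s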
[6] = target: Voltage-gated potassium channel subunit beta-2 (Rattus norvegicus) (UniProt P62483); experiment: enhancers of rat Kvbeta2 NADPH turnover – biochemical, NADPH fluorescence, primary screen (AID 623;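 active = NADPH fluorescence slope more negative than the mean of all samples by about 3 SD, 99.7% confidence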;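 note: fluorescence intensity change per second fitted from 20 to 320 s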); conditions: Recombinant KvBeta, NADPH fluorescence decrease slope, 10 min; at 10 µM; stronger effect = lower value
[7] = target: Muscarinic acetylcholine receptor M4 (Homo sapiens) (UniProt P08173); experiment: M4-linked GIRK flux change, two-sided – cell-based, HEK293 M4/GIRK, thallium flux, BTC-AM, M4 allosteric agonist project, primary screen (AID 625;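 active = fluorescence slope after compound addition differing from the mean of all tested samples at 99.7% confidence, mostly higher but some lower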;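 note: thallium influx through GIRK channels coupled to M4 in HEK293 cells with BTC-AM dye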); conditions: at 10 µM, actives lie on both sides
[8] = inhibitors of larval lipid processing in zebrafish, primary screen, whole organism, PED6 fluorescence, gall bladder and intestine (AID 686;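 active = a full or partial loss of lipid-probe fluorescence in the fish gall bladder, intestine or both, judged by eye; inactive = no fluorescence loss, or compound toxic to the fish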;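 note: larvae 5 to 7 days old with five fish per well; signal comes from phospholipase A2 cleavage of quenched PED6 carried via bile; overnight exposure to compound and PED6 before scoring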); conditions: Zebrafish larvae PED6 lipid processing, fluorescence scoring
[9] = loss of swimming-algae plug formation – whole organism, Chlamydomonas reinhardtii, WT vs cilia-less mutant, absorbance, 96-well, primary screen (AID 463189;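 active = inhibition at or above 50% relative to wild type and mutant plate controls; inactive = inhibition below 50%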;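 note: 0% = wild type cc124 cells in DMSO and 100% = ciliumless bld1 mutant cells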); conditions: Chlamydomonas reinhardtii gravitaxis, OD600 absorbance, 2 days; at 10 µM; stronger effect = higher value
[10] = reduction of polyQ htt aggregates in cells – imaging, exon1htt(103Q)mCFP cells, high-content imaging, primary screen (AID 483;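 active = visual image review flags a hit and inhibition of aggregation exceeds 20%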;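 note: compound exposure lasted 3 days before fixation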;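 for nuclei count: percent of the per-plate median nuclei count of sample wells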); conditions: exon1htt(103Q)mCFP cell line, aggregate imaging, at 2 µM; inhibition of aggregation: stronger effect = higher value; nuclei count: measured here: cell count, toxicity
[11] = target: Alpha-2C adrenergic receptor (Homo sapiens) (UniProt P18825); experiment: compounds altering alpha2C-coupled GIRK flux – cell-based, HEK293 alpha2C/GIRK1/2, thallium flux, primary screen (AID 624;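 active = fluorescence slope after compound addition differing from the mean of all screened samples at 99.7% confidence, in either direction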;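 note: slope of fluorescence ratio to pre-addition baseline per second over 15 to 24 s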); conditions: thallium flux BTC fluorescence, at 10 µM, actives lie on both sides
[12] = blockers of RIG-like receptor reporter activation – cell-based, Sendai virus stimulus, luciferase, 10K MLSCN set, TLR/RLR signaling modifier project, primary screen (AID 602276;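 active = inhibition at or above 50% at 10 µM; inactive = inhibition below 50%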;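 note: firefly luciferase from ISG56 promoter only with Renilla not read in this screen; 0% = Sendai virus plus DMSO and 100% = medium plus DMSO without virus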); conditions: HEK293 RL24 IRF3 luciferase reporter, at 10 µM, stronger effect = higher value
[13] = TLR3 IRF3 reporter activation blockers – cell-based, poly I:C stimulus, luciferase, 10K MLSCN set, primary screen (AID 602277;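 active = inhibition of the reporter signal at or above 50%; inactive = inhibition below 50%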); conditions: HEK293-TLR3 RL24 IRF3 luciferase reporter, at 10 µM, stronger effect = higher value
[14] = measured here: cell density z-score
[15] = measured here: nuclear c-Myc green intensity z-score
[16] = measured here: nuclear pErk red intensity z-score, stronger effect = higher value

Sequence of Alpha-2C adrenergic receptor (Homo sapiens) (P18825 whole entry, looked up): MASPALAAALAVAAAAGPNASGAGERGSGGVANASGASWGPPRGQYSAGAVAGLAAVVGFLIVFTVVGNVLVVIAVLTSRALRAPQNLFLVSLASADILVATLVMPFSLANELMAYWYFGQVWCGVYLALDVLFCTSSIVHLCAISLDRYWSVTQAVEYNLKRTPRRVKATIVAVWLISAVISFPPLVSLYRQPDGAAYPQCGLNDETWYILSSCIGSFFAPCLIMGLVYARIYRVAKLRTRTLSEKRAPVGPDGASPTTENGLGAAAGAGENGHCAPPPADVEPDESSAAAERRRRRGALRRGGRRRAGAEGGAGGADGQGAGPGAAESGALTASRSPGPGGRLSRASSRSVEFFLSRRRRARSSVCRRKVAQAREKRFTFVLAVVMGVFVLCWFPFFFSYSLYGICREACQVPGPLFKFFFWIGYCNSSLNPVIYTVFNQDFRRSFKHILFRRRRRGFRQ
Sequence of Muscarinic acetylcholine receptor M4 (Homo sapiens) (P08173 whole entry, looked up): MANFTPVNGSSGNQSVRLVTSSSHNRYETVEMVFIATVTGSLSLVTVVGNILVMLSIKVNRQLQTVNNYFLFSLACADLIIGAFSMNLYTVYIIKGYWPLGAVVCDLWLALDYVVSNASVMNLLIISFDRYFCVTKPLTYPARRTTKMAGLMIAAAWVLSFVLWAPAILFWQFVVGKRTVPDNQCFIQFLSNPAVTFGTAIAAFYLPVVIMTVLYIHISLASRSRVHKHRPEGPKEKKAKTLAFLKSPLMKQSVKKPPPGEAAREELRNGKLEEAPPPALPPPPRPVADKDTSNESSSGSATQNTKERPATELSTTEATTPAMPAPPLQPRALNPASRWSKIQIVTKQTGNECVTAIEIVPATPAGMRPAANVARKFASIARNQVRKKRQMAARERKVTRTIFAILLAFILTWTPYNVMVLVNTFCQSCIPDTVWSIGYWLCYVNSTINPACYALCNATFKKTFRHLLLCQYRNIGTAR
Sequence of Dual specificity protein phosphatase 6 (Homo sapiens) (Q16828 whole entry, looked up): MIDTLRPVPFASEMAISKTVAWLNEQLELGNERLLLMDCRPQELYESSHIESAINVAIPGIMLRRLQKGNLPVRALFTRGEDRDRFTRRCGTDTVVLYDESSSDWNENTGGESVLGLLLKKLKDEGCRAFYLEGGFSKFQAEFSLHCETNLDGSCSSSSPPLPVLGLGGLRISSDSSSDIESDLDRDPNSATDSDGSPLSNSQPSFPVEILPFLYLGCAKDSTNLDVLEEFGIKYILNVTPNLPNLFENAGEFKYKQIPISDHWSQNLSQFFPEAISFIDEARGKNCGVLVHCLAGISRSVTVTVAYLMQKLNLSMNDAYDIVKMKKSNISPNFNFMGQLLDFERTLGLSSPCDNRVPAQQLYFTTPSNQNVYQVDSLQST
Sequence of Voltage-gated potassium channel subunit beta-2 (Rattus norvegicus) (P62483 whole entry, looked up): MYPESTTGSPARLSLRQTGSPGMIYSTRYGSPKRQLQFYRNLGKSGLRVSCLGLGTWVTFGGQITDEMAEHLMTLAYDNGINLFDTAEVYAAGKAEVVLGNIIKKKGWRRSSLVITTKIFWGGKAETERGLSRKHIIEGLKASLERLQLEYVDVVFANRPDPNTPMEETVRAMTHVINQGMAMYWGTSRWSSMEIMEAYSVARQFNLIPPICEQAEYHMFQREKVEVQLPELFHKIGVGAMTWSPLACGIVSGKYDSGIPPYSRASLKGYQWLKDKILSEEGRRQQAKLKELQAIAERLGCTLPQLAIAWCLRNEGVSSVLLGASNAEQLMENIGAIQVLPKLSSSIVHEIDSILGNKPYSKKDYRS

SMILES	cell count [1]	inhibition [1]	inhibition [2]	nuclei count [2] [%]	z-score [3, 14]	z-score [3, 15]	z-score [3, 16]	inhibition [4]	fluorescence slope [5]	NADPH fluorescence slope [6]	fluorescence slope [7]	outcome [8]	inhibition [9]	inhibition of aggregation [10]	nuclei count [10] [%]	slope [11]	inhibition [12]	inhibition [13]
COc1ccc(C2SCC(=O)Nc3c2c(=O)[nH]n3C2CCCCC2)cc1 (stereo not drawn)	380	-8.8% (inactive)	-197% (inactive)	138	0.845	-1.45	-0.612	14% (inactive)	-0.479 (inactive)	-0.000101 (inactive)	0.00663 (inactive)	inactive	6.02% (inactive)	–	–	–	–	–
CCOC(=O)c1cc(C)n(CCc2cnc[nH]2)c1C	561	2.4% (inactive)	-44.2% (inactive)	123	-1.19	-0.0641	0.767	-2.59% (inactive)	-0.47 (inactive)	-9.2e-05 (inactive)	0.00519 (inactive)	inactive	-3.61% (inactive)	–	–	–	–	–
CC1(C)NCCN2C(=O)CSC21 (stereo not drawn)	652	-12.6% (inactive)	-216% (inactive)	158	0.771	0.411	0.0731	4.72% (inactive)	-0.493 (inactive)	-5.8e-05 (inactive)	0.00571 (inactive)	inactive	9.56% (inactive)	–	–	–	–	–
Nc1ncc(P(=S)(N2CCOCC2)N2CCOCC2)s1	452	-2.7% (inactive)	-296% (inactive)	169	-0.00628	-0.183	-1.06	4.37% (inactive)	-0.461 (inactive)	-8.8e-05 (inactive)	0.00503 (inactive)	inactive	11.1% (inactive)	–	–	–	–	–
CCn1c(O)c(C(=O)CC2NCCc3ccccc32)c(=O)n(CC)c1=S (stereo not drawn)	494	-7.2% (inactive)	-84.9% (inactive)	120	-1.06	-1.07	1.31	3.97% (inactive)	-0.399 (inactive)	-1.1e-05 (inactive)	0.00707 (inactive)	inactive	-9.64% (inactive)	–	–	–	–	–
CCCCNC(=O)Nc1ccc(C(O)(C(=O)OCC)C(F)(F)F)cc1 (stereo not drawn)	688	-5.9% (inactive)	-16.7% (inactive)	173	-0.832	-1.24	1.19	3.49% (inactive)	-0.432 (inactive)	-4.2e-05 (inactive)	0.00537 (inactive)	inactive	5.22% (inactive)	–	–	–	–	–
OC(c1ccc(F)cc1)C(c1ccccc1)N1CCOCC1 (stereo not drawn)	679	2.9% (inactive)	8% (inactive)	153	-0.0994	1.62	0.344	-13.3% (inactive)	-0.427 (inactive)	-3.5e-05 (inactive)	0.00525 (inactive)	inactive	-7.5% (inactive)	–	–	–	–	–
Nc1c(C(=O)NCc2ccco2)c2nc3ccccc3nc2n1Cc1ccc(F)cc1	678	12.5% (inactive)	-9% (inactive)	108	0.15	1.06	-0.878	-7.67% (inactive)	-0.236 (inactive)	-1e-05 (inactive)	0.00698 (inactive)	inactive	34.8% (inactive)	–	–	–	–	–
CCCCNC(=O)Nc1ccc(C(O)(C(=O)OC)C(F)(F)F)cc1 (stereo not drawn)	632	-8.8% (inactive)	7.1% (inactive)	154	0.744	-1.2	0.72	18.4% (inactive)	-0.482 (inactive)	-4.8e-05 (inactive)	0.00513 (inactive)	inactive	8.19% (inactive)	–	–	–	–	–
COc1ccc(C2SCC(=O)Nc3c2c(=O)[nH]n3C2CCCCCC2)cc1 (stereo not drawn)	564	-7.2% (inactive)	70.4% (inactive)	96	1.06	0.0384	-1.4	2.71% (inactive)	-0.478 (inactive)	-3e-05 (inactive)	0.007 (inactive)	inactive	29.9% (inactive)	–	–	–	–	–
Cc1nn(Cc2ccccc2Cl)c(Cl)c1C(=O)OCC(=O)NCc1ccco1	459	-14% (inactive)	-20.7% (inactive)	112	–	–	–	–	-0.605 (inactive)	-1.7e-05 (inactive)	–	–	–	3.2% (inactive)	105	0.00264 (inactive)	5.25% (inactive)	-0.539% (inactive)
CCCN(CC#CCO)CCC	701	11.7% (inactive)	-121% (inactive)	162	0.317	1.4	0.749	-11.4% (inactive)	-0.448 (inactive)	-4.9e-05 (inactive)	0.00435 (inactive)	inactive	-2.44% (inactive)	–	–	–	–	–
COc1ccc(C(=O)CC2C(=O)N(C)C(=O)N(C)C2=O)cc1	726	14.4% (inactive)	-27.9% (inactive)	135	0.66	0.621	-1.11	-3.95% (inactive)	-0.453 (inactive)	-4.3e-05 (inactive)	0.00539 (inactive)	inactive	0.215% (inactive)	–	–	–	–	–
CCOC(=O)C1=C(C)OC(N)=C(C(=O)OCC)[C@@]12C(=O)N(CC(N)=O)c1ccccc12	465	-6.3% (inactive)	-219% (inactive)	186	-0.479	-0.527	-0.153	-0.624% (inactive)	-0.445 (inactive)	-5.7e-05 (inactive)	0.00512 (inactive)	inactive	5.83% (inactive)	–	–	–	–	–
OC1(c2ccc(F)cc2)CCNC1 (stereo not drawn)	391	-8% (inactive)	-146% (inactive)	147	-0.692	-1.09	1.31	1.48% (inactive)	-0.468 (inactive)	-0.000119 (inactive)	0.00482 (inactive)	inactive	16.5% (inactive)	–	–	–	–	–
CN1CCc2c(c(N3CCCCC3)nc3n[nH]c(N)c23)C1	496	-17.1% (inactive)	-154% (inactive)	127	1.06	-1.56	0.455	21.4% (inactive)	-0.463 (inactive)	-8.3e-05 (inactive)	0.00409 (inactive)	inactive	-3.54% (inactive)	–	–	–	–	–
COc1ccccc1-n1c(O)c(C=NCCCn2ccnc2)c(=O)[nH]c1=O	752	3.4% (inactive)	-23.3% (inactive)	150	-0.173	-0.884	0.0227	7.83% (inactive)	-0.426 (inactive)	-4.1e-05 (inactive)	0.00527 (inactive)	inactive	5.72% (inactive)	–	–	–	–	–
CCc1nc(N2CCNCC2)c(C#N)c2c1CSC(C)(C)C2	652	3% (inactive)	-79.8% (inactive)	159	-1.09	-0.257	0.497	1.12% (inactive)	-0.474 (inactive)	-1.6e-05 (inactive)	0.00552 (inactive)	inactive	15% (inactive)	–	–	–	–	–
NCC1(c2ccc3c(c2)OCCO3)CCCC1	634	8.6% (inactive)	-19.9% (inactive)	120	-0.692	-0.463	0.187	-13.3% (inactive)	-0.453 (inactive)	-2.2e-05 (inactive)	0.0056 (inactive)	inactive	-6.44% (inactive)	–	–	–	–	–
C=CCn1c(O)c(C(C)=Nc2ccc(N(CC)CC)cc2)c(=O)[nH]c1=O	327	2.5% (inactive)	-33.7% (inactive)	109	–	–	–	–	-0.492 (inactive)	2.3e-05 (inactive)	–	–	–	-15.3% (inactive)	102	0.00389 (inactive)	21.7% (inactive)	25.5% (inactive)
CCCNC(=O)c1c(N)n(Cc2ccc3c(c2)OCO3)c2nc3ccccc3nc12	699	-14.7% (inactive)	-9.2% (inactive)	107	–	–	–	–	-0.559 (inactive)	-2.1e-05 (inactive)	–	–	–	-5.3% (inactive)	104	0.00324 (inactive)	19.3% (inactive)	24.3% (inactive)
CN1C(=O)N(C)C(=O)C2(Cc3ccccc3N3CCOCC32)C1=O (stereo not drawn)	547	-5.7% (inactive)	-43.9% (inactive)	148	–	–	–	–	-0.363 (inactive)	3.8e-05 (inactive)	–	–	–	-30.5% (inactive)	92.5	0.00653 (inactive)	16.2% (inactive)	24.6% (inactive)
c1ccc(C2NCc3ccccc3-n3cccc32)cc1 (stereo not drawn)	704	-11% (inactive)	-10.1% (inactive)	93.5	–	–	–	–	-0.554 (inactive)	-4e-05 (inactive)	–	–	–	22.5% (inactive)	66.6	0.00504 (inactive)	6.74% (inactive)	15.8% (inactive)
CC1CCC(C(=O)NC(C(=O)N2CCC3(CC2)OCCO3)C(C)C)CC1 (stereo not drawn)	251	3.4% (inactive)	1.3% (inactive)	88	–	–	–	–	-0.399 (inactive)	-0.00014 (inactive)	–	–	–	0.1% (inactive)	97.2	0.00626 (inactive)	5.72% (inactive)	20.1% (inactive)
Cc1ccc(-c2nc(CS(=O)CC(=O)N3CCC4(CC3)OCCO4)c(C)o2)cc1 (stereo not drawn)	704	-30.6% (inactive)	-4.2% (inactive)	101	–	–	–	–	-0.62 (inactive)	-2.5e-05 (inactive)	–	–	–	-2.4% (inactive)	99.4	0.00606 (inactive)	16.5% (inactive)	19.1% (inactive)
Cc1ccc(Cn2c(C)c3cnn(CC(=O)N4CCC5(CC4)OCCO5)c(=O)c3c2C)cc1	471	-6.5% (inactive)	-135% (inactive)	110	–	–	–	–	-0.332 (inactive)	-6.2e-05 (inactive)	–	–	–	-6.5% (inactive)	110	0.0048 (inactive)	9.46% (inactive)	-2.44% (inactive)
CCCCn1c(O)c(C=NC2CCCCC2N)c(=O)[nH]c1=O (stereo not drawn)	747	-6% (inactive)	-67.3% (inactive)	119	–	–	–	–	-0.61 (inactive)	-4e-05 (inactive)	–	–	–	4.3% (inactive)	113	0.00682 (inactive)	8.89% (inactive)	26.1% (inactive)

From PubChem BioAssay
